# Among all 330,000 compounds or so, about 4,100 (1.2%) were called active. For the sample, actives were picked, then their nearest neighbours and some compounds at random. Unmarked numbers belong to inactive results. Cut-off read from the data, not from the text of the source: active = inhibition above about 50%; inactive = the rest.
# Biological target: Sentrin-specific protease 8 (Homo sapiens) (UniProt Q96LD8)
# Assay: SENP8 protease inhibitors, primary screen, biochemical, luminescence (AID 2540)
# Details: purified SENP8, Z-RLRGG-aminoluciferin cleavage, at 10 µM, hits give high values
# Sequence of Sentrin-specific protease 8 (Homo sapiens) (Q96LD8 whole entry, looked up): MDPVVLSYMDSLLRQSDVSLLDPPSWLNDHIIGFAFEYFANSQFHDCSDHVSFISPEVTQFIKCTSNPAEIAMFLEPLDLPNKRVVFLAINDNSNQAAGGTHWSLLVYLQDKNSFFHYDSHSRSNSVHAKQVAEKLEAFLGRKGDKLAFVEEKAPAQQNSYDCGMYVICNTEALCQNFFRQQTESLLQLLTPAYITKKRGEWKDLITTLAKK
row,SMILES,inhibition
1,O=C(Nc1ccccc1)c1ccc2c(c1)OCCCO2,75.9% (active)
2,Cc1ccc(-n2ncc3c(Nc4cccc(C(=O)O)c4)ncnc32)cc1,90.4% (active)
3,Cc1ccc(-n2nc3ccc(NC(=O)/C=C/c4ccco4)cc3n2)cc1C,15.4%
4,CC(OC(=O)CNC(=O)c1cccc(F)c1)C(=O)NC1CCCCC1C (stereo not given),-11.2%
5,O=C(CCc1nc2ccccc2c(=O)[nH]1)OCC(=O)c1cccc(Cl)c1,-5.04%
6,O=C(Nc1ccc2c(c1)CCC2)c1ccc(Br)s1,61.5% (active)
7,O=C1/C(=C/c2cccs2)CCC1C1CCCC1 (stereo not given),80.6% (active)
8,C[C@@H](C(=O)Nc1ccc2ccccc2c1)[C@@H]1C[C@@]1(C)[C@@H](NC(=O)c1cccnc1)c1ccccc1,13.1%
9,COc1cccc(C(=O)Nc2nc3ccc(S(C)(=O)=O)cc3s2)c1,82.5% (active)
10,C#CCOCCOCCOCCNc1nc(N2CCN(C(=O)[C@H](CCCN=C(N)N)n3cc(C(N)[C@@H](C)CC)nn3)CC2)nc(N2CCN(C(=O)[C@H](CO)n3cc([C@@H](N)C(C)C)nn3)CC2)n1 (stereo not given in full),5.69%
11,O=C(O)c1cc(S(=O)(=O)N(Cc2ccccc2)c2ccccc2)ccc1Cl,3.75%
12,COc1ccc(N(CC(=O)NC2CCCC2)C(=O)CS(=O)CC(=O)Nc2ccc3c(c2)OCO3)cc1 (stereo not given),-16.6%
13,CCOC(=O)c1sc(NC(=O)c2sc(C)nc2C)nc1C,13.7%
14,Nc1ccc2nn(-c3ccc(Cl)cc3)nc2c1,86.7% (active)
15,O=C1N/C(=C/c2cccs2)C(=O)N1Cc1ccc(F)cc1,-10%
16,CN(C(=O)c1cc2c(=O)n3ccccc3nc2s1)C1CCCCC1,-2.55%
17,O=C(CN1CCN(c2ccccc2F)CC1)c1ccc2c(c1)OCO2,-9.99%
18,Cc1ccc(-n2c(-c3ccc(Cl)cc3)n[nH]c2=S)cc1,-0.548%
19,CCOC(=O)c1sc(N(Cc2ccccc2)C(=O)CN2C(=O)CN(C)C2=O)nc1C,5.69%
20,O=C(COC(=O)c1c2c(nc3ccccc13)CCCC2)c1ccc(Br)s1,-1.41%
21,Cc1csc(NC(=O)c2ccc(C)s2)n1,-2.73%
22,O=C(Nc1cccc(NC(=O)c2cccc(F)c2)c1)c1ccccc1,-15.3%
23,O=C(Nc1cccnc1Cl)c1cc(-c2ccccc2O)on1,-7.17%
24,CCCn1c(C)cc(/C=C(\C#N)C(=O)OCC(=O)Nc2cc(OC)c(OC)c(OC)c2)c1C,1.35%
25,COc1ccc(-c2cc3ccc(OCc4nn[nH]n4)cc3oc2=O)cc1,39.6%
26,O=C(/C=C/NCc1ccc(F)cc1)c1ccccc1,-2.04%
27,O=C(COC(=O)c1ccc(S(=O)(=O)Nc2ccccc2)cc1)NCC1CCCO1 (stereo not given),-2.95%

row,SMILES,inhibition
1,CCC(Cc1ccccc1)NC(=O)C1CCCCC1 (stereo not given),-7.47%
2,COc1cc(C(=O)OCc2ccc([N+](=O)[O-])cc2)cc(OC)c1OC,15.6%
3,CN(CC(=O)NCc1cccnc1)S(=O)(=O)c1cc(Cl)ccc1Cl,3.65%
4,Nc1nc(NCC(=O)O)nc(N2CCCCCC2)c1[N+](=O)[O-],-1.61%
5,O=C(c1ccc(F)cc1)n1cc(C(=S)N2CCOCC2)c2ccccc21,-5.7%
6,COc1ccc(C(=O)Nc2ccc(C3(C#N)CCCC3)cc2)cc1OC,92.8% (active)
7,COc1ccc(N(CC(=O)N/N=C/c2cccc3c2OCCO3)S(=O)(=O)c2ccc(NC(C)=O)cc2)cc1,-14.1%
8,O=C(Nc1ccccc1)OCc1cn(-c2ccc(Cl)cc2)nn1,-2.31%
9,Clc1ccc(CSc2nnc([C@@H]3CCCN3)o2)cc1,-0.161%
10,CC(Sc1nncn1C)C(=O)NCCC1=CCCCC1 (stereo not given),5.55%
11,C/C(=N\NC(=O)c1ccc(C)cc1)C1C(=O)c2ccccc2C1=O,86.8% (active)
12,O=C(NCCOc1ccccc1F)Nc1ccc(Br)cc1,-3.32%
13,COc1ccc2c(c1OC)C(=O)OC2Nc1nc(-c2ccccc2)cs1 (stereo not given),1.85%
14,COc1ccc(NC(=O)C2CCCN(S(=O)(=O)c3cccc4cccnc34)C2)cc1 (stereo not given),6%
15,O=C(COC(=O)c1ccc(F)cc1)Nc1ccc2c(c1)OCO2,-15.4%
16,Clc1ccccc1SCc1nc2ccccc2[nH]1,14.7%
17,COc1ccc(SCCN2CCN(CC(C)C)CCC2=O)cc1,5.29%
18,COc1ccc2oc(-c3cccc(NC(=O)CSc4ccc(Cl)cc4)c3)nc2c1,-5.16%
19,CC(C)n1cnc2c(NCc3ccccc3)cc(N[C@@H](CO)Cc3ccccc3)cc21,72.8% (active)
20,COc1ccc2[nH]c(C(=O)Nc3ccccc3Cl)cc2c1,-24.6%
21,CCCCCc1ccc(-c2ccc(C(=O)O)cc2)nc1,92.4% (active)
22,O=C1c2ccccc2C(=O)N1CCC#Cc1ccc2cc(C3(O)CCCCC3)oc(=O)c2c1,-2.91%
23,CN(c1ccc2nc3ccccc3c(=O)n2n1)C1CCCCC1,92.6% (active)
24,Cc1ccc(NC(=O)CN(C)C(=O)c2ccc(Cl)c(S(=O)(=O)NCc3ccco3)c2)cc1,-1.14%
25,CCn1cc(CN2CCC(C(=O)Nc3cccc(-c4cccc(Cl)c4)c3)CC2)c(C)n1,-6.83%
26,O=C(O)c1ccc(N/N=C/c2ccc3ncccc3c2)cc1,97.1% (active)
27,O=C(OCC(=O)N1CCN(c2ccccc2)CC1)c1ccc([N+](=O)[O-])s1,58.1% (active)

row,SMILES,inhibition
1,COc1ccccc1C(=O)Nc1ccc(NC(=O)c2ccco2)c(C)c1,42.6%
2,Cc1nc(COc2cc3oc(=O)cc(C)c3cc2Cl)cs1,-13.3%
3,O=C(Nc1ccc2oc(-c3ccc4ccccc4c3)nc2c1)c1cccs1,5.01%
4,O=S(=O)(NCC1CCCO1)c1cnc(Cl)c(Cl)c1 (stereo not given),3.51%
5,COc1ccccc1N=Cc1c(O)c2ccccc2oc1=O,58.3% (active)
6,CCn1c(CC(=O)Nc2ccccc2)nnc1SCC(=O)N1CCOCC1,3.84%
7,COc1ccc(/C=C2\SC(=O)N(CCC(=O)NCCCn3ccnc3)C2=O)cc1,-11.9%
8,COC(=O)c1cccc(N(CC(=O)NCC2CCCO2)C(=O)CCC(=O)Nc2cc(C)on2)c1 (stereo not given),-7.21%
9,CNC(=S)Nc1ccc([N+](=O)[O-])cc1,-4.02%
10,CCOc1ccc(C(=O)Nc2cccc(-c3ccc4nncn4n3)c2)cc1,-9.4%
11,Cc1ccc(NC(=O)CSCC(=O)Nc2sccc2C#N)cc1,10.4%
12,COc1ccc(-c2noc(CNC(=O)C(C)Oc3ccccc3)n2)cc1 (stereo not given),-0.358%
13,Cn1cnc(C(F)(F)F)c1-c1ccc([N+](=O)[O-])cc1,2.27%
14,CC(C)N(C(=O)Cn1c(SCC(=O)N2CCN(c3ccccc3)CC2)nc2ccccc21)C(C)C,3.06%
15,Cc1cnc(NC(=O)C2CCCC2)s1,-0.598%
16,CC(C)(C)SCCNC(=O)c1cccc([N+](=O)[O-])c1,-0.846%
17,COc1ccccc1NC(=O)CCC(=O)OC(C)C(=O)c1ccccc1 (stereo not given),-4.92%
18,CN(C)c1ccc(/C=C/C(=O)c2ccc(O)cc2)cc1[N+](=O)[O-],-28.3%
19,c1csc(-c2nc(-c3ccncc3)no2)c1,57.3% (active)
20,Cc1cccc(NS(=O)(=O)c2ccc(C)c(C(N)=O)c2)c1,0.196%
21,COc1ccc(C(=O)Nc2ccc3c(c2)OCO3)cc1OC,77.5% (active)
22,Fc1ccc2nc(Nc3nc4c(s3)CCCC4)sc2c1,3.05%
23,Cc1ccc(CS(=O)Cc2ccc(C(=O)N3CCOCC3)o2)cc1 (stereo not given),-6.99%
24,Cc1cc(/C=N/NC(N)=O)c(C)n1C1CCCCC1,-15.2%
25,Cn1c(Cn2nnc3ccccc32)nnc1SCC(=O)c1ccccc1F,0%
26,O=c1ccnc(Nc2ccc(Cl)cc2)[nH]1,-3.3%
27,O=C(NCCCN1CCCC1=O)C(=O)NCC1OCCN1S(=O)(=O)c1ccc(Br)cc1 (stereo not given),-0.009%

row,SMILES,inhibition
1,O=C(CN1CCN(c2ccc(Cl)cc2)CC1)NCc1cccs1,-8.2%
2,CC(=O)c1cccc(NC(=O)c2cc(C)nn2-c2ccccc2)c1,-2.45%
3,Cc1cn(C)c(=O)n(C)c1=O,-18.1%
4,O=C(Nc1nc2ccc([N+](=O)[O-])cc2s1)c1ccncc1,87.5% (active)
5,Clc1ccc(-c2cc(C3CCNCC3)[nH]n2)c(Cl)c1,0.621%
6,CC(C)[C@H](NC(=O)N1c2ccccc2NC(=O)[C@@H]1C(C)C)C(=O)N[C@H](C(=O)O)c1ccccc1,-11.1%
7,Cc1ccc(S(=O)(=O)N2CCCCC2)cc1NC(=O)c1cccnc1,-12.3%
8,N#Cc1ccc(S(=O)(=O)NCC(=O)OCC(=O)NCCc2ccccc2)cc1,2.9%
9,COc1ccc(/C=C2\SC(=O)N(CCC(=O)NC3CCS(=O)(=O)C3)C2=O)cc1 (stereo not given),2.13%
10,O=C(CSc1ncnc2c1nnn2Cc1ccc(F)cc1)NC1CCCC1,-8.4%
11,CC1(C)CC(=O)C(C=NCCN2CCN(C(=S)Nc3cccc(Cl)c3)CC2)=C(O)C1,0.407%
12,Cc1cc(C(=O)N/N=C\C(Br)=C\c2ccccc2)c(C)o1,38.8%
13,Cc1cc(NC(=O)c2ccc(F)cc2)ccc1NC(=O)c1ccco1,55.5% (active)
14,CCCc1cc(C(=O)Nc2ccc(Cl)cn2)cs1,66.2% (active)
15,CC1(C)C/C(=N/Nc2ccc([N+](=O)[O-])cc2[N+](=O)[O-])C(C)(C)O1,-5.03%
16,CN=C(NC#N)NCCSCc1nc[nH]c1C,-4.47%
17,NC(=O)CC[C@@H]1NC(=O)[C@@H]2CCCN2C(=O)c2cc([N+](=O)[O-])cc(F)c2NCCC[C@@H](C(N)=O)NC1=O,-2.54%
18,O=C(CN1C(=O)NC2(CCOc3ccccc32)C1=O)Nc1cccc([N+](=O)[O-])c1 (stereo not given),7.44%
19,N#Cc1ccc(OCc2nnc(-c3ccc([N+](=O)[O-])cc3)o2)cc1,7.85%
20,CCCC(=O)Nc1cccc(NC(=S)NC(=O)C(C)Oc2ccc(Cl)cc2Cl)c1 (stereo not given),-4.44%
21,N/C(=N\OC(=O)c1cc(-c2ccccc2)nc2ccccc12)c1ccncc1,-5.5%
22,O=C(NN1C(=O)C2C3C=CC(O3)C2C1=O)c1ccccc1 (stereo not given),-0.512%
23,CCCOc1ccc(C(=O)NCCc2ccccc2)cc1,52% (active)
24,Oc1ccc(N=Nc2nccs2)c(O)c1,72.7% (active)

# Reference: PubChem BioAssay AID2540 (Sanford-Burnham Center for Chemical Genomics, 2010)
